The campaign covered roughly 16,000 compounds. About 4,000 (25%) were called active. Another 26% or so got no clear call; they are omitted. The call rests on the fitted dose curve; in most records, active means well fitted curve in the direction sought with a large enough effect; inconclusive means small, poorly fitted or top-dose-only effect, or effect the other way; inactive means no such curve, though single readings can be large or run the other way. Only a sample is shown.
target: Cytochrome P450 2C9 (Homo sapiens) (UniProt P11712); assay: Cytochrome panel assay with activity outcomes; conditions: recombinant CYP, pro-luciferin dealkylation, luminescence, p450-cyp2c9; series mostly up to 57.1 µM
On the % scale 0 is the no-effect control and ±100 the full control effect.

Sequence of Cytochrome P450 2C9 (Homo sapiens) (P11712 whole entry, looked up): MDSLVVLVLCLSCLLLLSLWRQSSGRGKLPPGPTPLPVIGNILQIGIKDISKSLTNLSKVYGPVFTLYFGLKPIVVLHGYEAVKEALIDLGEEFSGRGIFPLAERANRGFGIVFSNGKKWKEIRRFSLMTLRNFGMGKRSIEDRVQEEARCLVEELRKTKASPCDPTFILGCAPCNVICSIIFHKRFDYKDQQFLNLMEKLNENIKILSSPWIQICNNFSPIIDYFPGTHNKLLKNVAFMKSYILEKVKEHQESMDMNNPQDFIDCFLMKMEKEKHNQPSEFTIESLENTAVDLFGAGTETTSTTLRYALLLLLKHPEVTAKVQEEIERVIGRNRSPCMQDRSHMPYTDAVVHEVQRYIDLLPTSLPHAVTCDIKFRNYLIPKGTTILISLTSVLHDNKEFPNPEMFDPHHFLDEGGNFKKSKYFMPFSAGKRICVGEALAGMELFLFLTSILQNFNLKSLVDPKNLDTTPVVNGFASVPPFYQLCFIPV

Structure (SMILES)	activity, negative = inhibition	AC50
CN(C)CCC=C1c2ccccc2C=Cc2ccccc21	–	inactive
CC(=O)Nc1ccc(S(=O)(=O)NC(CC(=O)NCCCN2CCOCC2)C(C)C)cc1 (centres undefined)	–	inactive
NC(N)=NC(N)=Nc1ccccc1	–	inactive
CN1CC[C@@]2(CCN3CCc4c(oc5ccccc45)[C@@H]3C2)N(C)C1=O	–	inactive
C/C(CCC(=O)OC[C@@H]1O[C@H](C#Cc2ccccc2)C=C[C@@H]1Oc1ccc(C)cc1)=N/OC[C@@H](O)[C@H]1O[C@H]2OC(C)(C)O[C@H]2[C@@H]1O	-25.1% [at 11.4 µM] (inactive)	–
CCOc1ccc(/C(O)=C2/C(=O)C(=O)N(CCOCCO)C2c2cccnc2)cc1 (centres undefined)	–	inactive
COc1ccccc1CNc1cc(-c2c(C)noc2C)ncn1	-2.44% [at 2.29 µM] (inactive)	–
Cc1cnc(CNc2ccnc(-c3ccoc3)n2)cn1	12.6% [at 2.29 µM] (inactive)	–
Cc1ccc(SCN2CCCCC2)cc1 (tested in a mixture with another compound)	-29.3% [at 11.4 µM] (inactive)	–
CCn1c(O)c(/C=C2\C=Nc3ccccc32)sc1=Nc1ccc(C)cc1	–	2.24 µM (active)
COc1ccc(N2CCN(C(CNC(=O)C3CCCCC3)c3cccnc3)CC2)cc1 (centres undefined)	–	inactive
N#Cc1cccc(-c2nc(Nc3ccccc3)c3ccccc3n2)c1	-3.27% [at 2.29 µM] (inactive)	–
CC(C)[C@H](NC(=O)OC(C)(C)C)[C@@H](O)CC(=O)C(C)(C)C	9.81% [at 11.4 µM] (inactive)	–
CCC(NC(=O)c1ccccc1NC(=O)c1ccco1)C(=O)NC1CCCCC1 (centres undefined)	–	7.08 µM (active)
COC(=O)CSC(C(=O)Nc1ccc(C)c(C)c1)c1ccccc1 (centres undefined)	–	1.78 µM (active)
COc1ccc(NC(=O)N2CC3(CCN(C(=O)c4ccco4)CC3)C2)cc1	–	inactive
Cc1ccc(/C=C2\Sc3ccccc3C2=O)s1	–	3.55 µM (active)
COc1ncc2ncc(=O)n(CCC#N)c2n1	–	inactive
COc1ccc(COC(=O)N/N=C2/C[C@@H](O)[C@@H](O)[C@@H]3[C@@H]4C(=O)N(C(C)(C)C)C(=O)[C@H]4CC[C@@H]23)cc1	-5.52% [at 11.4 µM] (inactive)	–
COc1cc(O)oc1C=Nc1ccc(Cl)cc1	–	22.4 µM (active)
CC(=O)Nc1cccc(C(=O)OC(C(=O)c2ccc(C)c(C)c2)c2ccccc2)c1 (centres undefined)	–	3.98 µM (active)
COCCNc1nc(-c2ccc(N(C)C)cc2)nc2ccccc12	8.62% [at 2.29 µM] (inactive)	–
CC(C)NC[C@H](O)c1cc(O)cc(O)c1	–	inactive
CS(=O)(=O)Nc1cccc(-c2ccc3ncnc(N4CCNCC4)c3c2)c1	-12.1% [at 2.29 µM] (inactive)	–
CC1=C[N+](=O)c2ccccc2[N+]1=O	-5.42% [at 11.4 µM] (inactive)	–
O=C(Nc1ccccc1)N1CCC2(CCNCC2)CC1	–	inactive

Structure (SMILES)	activity, negative = inhibition	AC50
Cc1nnc(NS(=O)(=O)c2ccc(N)cc2)s1	–	inactive
O=C1CC(c2cccs2)c2cc3c(cc2N1)OCO3 (centres undefined)	–	15.8 µM (active)
O=C(Nc1nc2ccccc2n1CCN1CCCCC1)C1CCCCC1	–	inactive
c1csc(CNc2ncnc3ccc(-c4ccoc4)cc23)c1	0.0121% [at 2.29 µM] (inactive)	–
Cc1ccc(S(=O)(=O)N[C@@H](CCc2ccccc2)CC(=O)C(C)(C)C)cc1	–	3.98 µM (active)
O=C(c1ccccc1)c1cc(F)c(N2CCOCC2)cc1Cl	–	inactive
C=Cc1c(C)c2cc3nc(cc4[nH]c(cc5nc(cc1[nH]2)C(C)=C5CCC(=O)O)c(CCC(=O)OC)c4C)[C@@]1(C)C3=CC=C(C(=O)OC)[C@H]1C(=O)OC (tested in a mixture with another compound)	–	1.26 µM (active)
CN1CCN(c2ncc3nc(-c4ccccc4)c(=O)n(Cc4ccc(F)cc4)c3n2)CC1	–	inactive
CCc1noc(N)c1C(=O)Nc1ccc(F)c(Cl)c1	–	14.1 µM (active)
CCOC(=O)C1CCCN(c2ncnc3c2cnn3-c2ccc(Cl)cc2)C1 (centres undefined)	–	7.08 µM (active)
COc1ccc(/C=N/NC(=S)NC2CCS(=O)(=O)C2)cc1OC (centres undefined)	–	inactive
CCCCCCC1CC(C)(/C(C)=N/NC(N)=O)OC1=O (centres undefined)	–	22.4 µM (active)
CCOC(=O)c1c2c(n3ccccc13)C(=O)c1ccccc1C2=O	-20.1% [at 11.4 µM] (inactive)	–
Cc1ccc(SCCNC(=S)Nc2ccc(C)c(C)c2)cc1	–	12.6 µM (active)
Cn1c(=O)c(-c2ccc(F)cc2)nc2cncnc21	–	inactive
CCNc1ncc2nc(-c3ccc(F)cc3)c(=O)n(C)c2n1	–	inactive
Cc1noc(NS(=O)(=O)c2ccc(N/C=C\C(=O)c3ccc4c(c3)OCO4)cc2)c1C	–	14.1 µM (active)
COc1ccc(COC(=O)N/N=C2/C[C@@H](O)[C@@H](O)[C@@H]3[C@H]4C(=O)N(c5ccc(F)cc5F)C(=O)[C@@H]4CC[C@H]23)cc1	-4.97% [at 11.4 µM] (inactive)	–
Nc1nc2c(ncn2COC(CO)CO)c(=O)[nH]1	–	inactive
Cc1ccccc1NS(=O)(=O)c1ccc2[nH]cc(C(=O)NCCCN3CCOCC3)c(=O)c2c1	–	12.6 µM (active)
O=C(CCCn1c(=S)[nH]c2ccc(Br)cc2c1=O)N1CCN(c2ccccn2)CC1	–	3.16 µM (active)
C[C@H](C[C@H](N)C(=O)O)C(=O)O	–	inactive
Cc1cccc(C)c1-n1c(SCC(=O)NCc2ccco2)nc2ccccc2c1=O	–	14.1 µM (active)
COC(=O)C(NC(=O)c1ccccc1)=C1C=C(C)OC(C)=C1	–	inactive
CCSC(=N)N	–	inactive
COc1cc2c(CCNC(C)=O)c[nH]c2cc1O	–	inactive

Structure (SMILES)	activity, negative = inhibition	AC50
COc1ccc(CNc2ncncc2-c2cccc(NS(C)(=O)=O)c2)c(OC)c1	-18.5% [at 2.29 µM] (inactive)	–
Cc1cccc(-n2nnc3cnn(C)c3c2=O)c1	–	inactive
COC(=O)c1ccc(NC(=O)C2CCCCC2C(=O)O)cc1 (centres undefined)	–	inactive
O=C1/C(=C/c2ccccc2)[C@@H](NC2CCCCC2)c2ccccc21	–	3.98 µM (active)
COc1cccc(NC(=S)N(CCc2nc3cc(C)c(C)cc3[nH]2)Cc2cccnc2)c1	–	5.01 µM (active)
O=C(O)/C=C\c1cnc[nH]1	–	inactive
O=C(O)[C@@H]1[C@@H]2C[C@@H]3[C@@H](OC(=O)[C@@H]31)[C@H]2Br	-8.47% [at 11.4 µM] (inactive)	–
CC[C@@]12CCCN3CCc4c(n(c5ccccc45)C(=O)C1)[C@H]32	–	inactive
CO[C@]1(NC(=O)[C@H](C(=O)O)c2ccc(O)cc2)C(=O)N2C(C(=O)O)=C(CSc3nnnn3C)CO[C@H]21	–	inactive
N#C[C@H](c1ccccc1)N1CCCN([C@@H](C#N)c2ccccc2)C1c1ccccc1O (some centres undefined)	–	3.16 µM (active)
C[C@@H]1O[C@H](O[C@@H]2[C@H](C)O[C@H](O[C@@H]3[C@H](C)O[C@H](O[C@H]4CC[C@]5(C)[C@@H](CC[C@@H]6[C@H]5C[C@@H](O)[C@]5(C)[C@@H](C7=CC(=O)OC7)CC[C@]65O)C4)C[C@@H]3O)C[C@@H]2O)C[C@H](O)[C@@H]1O	–	inactive
O=C(/C=C/c1ccccc1)NC(NC(=S)Nc1ccc(Cl)cc1)C(Cl)(Cl)Cl (centres undefined)	–	0.562 µM (active)
COC(=O)C/C=C\[C@@H](C)[C@@H](/C=N\OC[C@@H](O)[C@H]1O[C@H]2OC(C)(C)O[C@H]2[C@@H]1O)NS(=O)(=O)c1ccc(C)cc1	2.11% [at 11.4 µM] (inactive)	–
O=C(N/N=C/c1ccc(Cl)cc1Cl)c1cccc(F)c1	–	15.8 µM (active)
O=C(O)C[C@H](Cc1ccccc1Cl)C(=O)O	2.18% [at 11.4 µM] (inactive)	–
O=C1NC(c2ccccc2)=NC1(NS(=O)(=O)c1ccccc1)C(F)(F)F (centres undefined)	–	inactive
CC1(C)Cc2ccccc2C(N/N=C/c2cccc(F)c2)=N1	–	14.1 µM (active)
CCOC(=O)C1=C(CSc2nc3ccccc3s2)NC(=O)NC1c1cccc([N+](=O)[O-])c1 (centres undefined)	–	3.98 µM (active)
O=C(O)CC[C@]1(C(=O)O)CCC(=O)c2ccccc21	-1.2% [at 11.4 µM] (inactive)	–
O=C(O)c1cc(-c2ccncc2)nc2ccccc12	-29.2% [at 11.4 µM] (inactive)	–
CO[C@H]1COC(=O)C/C=C\[C@@H](C)[C@H](OC)COC(=O)CCC[C@@H]1C	9.38% [at 11.4 µM] (inactive)	–
O=c1c(-c2ccc(O)cc2)coc2cc(O)ccc12	–	6.31 µM (active)
CN(C)C(=O)Oc1cccc([N+](C)(C)C)c1	–	inactive
O=C(O)C1CCCCC1C(=O)Nc1ccccc1Cl (centres undefined)	–	inactive
Nc1ccc(S(=O)(=O)Nc2ccccn2)cc1	11.1% [at 25.6 µM] (inactive)	–
O=C(CC(c1ccccc1)c1ccccc1)NCC1CCCO1 (centres undefined)	–	20 µM (active)

Structure (SMILES)	activity, negative = inhibition	AC50
COc1ccc(C(C)=O)c(OC(=O)c2ccco2)c1	–	inactive
O=C(O)CN1CCN(Cc2ccccc2Cl)C1=O	–	inactive
N=C(N)N1CCc2ccccc2C1	-9.55% [at 25.6 µM] (inactive)	–
CN(C)CCn1c(=O)n(Cc2ccco2)c(=O)c2c3c(sc21)CCCCC3	–	14.1 µM (active)
O=C(N/N=C/c1cccc(OC2CSC2)c1)c1ccccc1O	–	inactive
O=C1N=C(N2CCOCC2)S/C1=C/c1cccs1	–	inactive
O=C(Nc1cccnc1)c1ccc(COc2cc(Cl)ccc2Cl)o1	–	14.1 µM (active)
COCCn1c(=O)c(C)nc2cnc(N(C)C)nc21	–	inactive
COC(=O)[C@@H]1[C@@H]2C[C@H]3c4[nH]c5cc(OC)ccc5c4CCN3C[C@@H]2C[C@H](OC(=O)c2cc(OC)c(OC)c(OC)c2)[C@H]1OC	–	inactive
Cc1nc2c(ccc3nc(NC(=O)c4ccc5c(c4)OCCO5)sc32)s1	–	0.708 µM (active)
O=C(O)[C@@H]1[C@H](C(=O)O)[C@H]2C(=O)C=C[C@H]1N2Cc1ccccc1	4.11% [at 11.4 µM] (inactive)	–
CCc1cc2c(nc1CC)CCN(CC/C(C)=N/O[C@@H]1O[C@H](COC(C)=O)[C@H](OC(C)=O)[C@H](OC(C)=O)[C@H]1OC(C)=O)C2	1.56% [at 11.4 µM] (inactive)	–
CSc1nc(Sc2cccc(Cl)c2)c2ccccc2n1	–	0.251 µM (active)
CS(=O)(=O)N(CC(=O)Nc1c(F)cccc1F)c1ccc(C23CC4CC(CC(C4)C2)C3)cc1	–	3.98 µM (active)
COc1cccc([C@H]2Oc3ccc(OC)cc3/C(=N\O[C@@H](C)c3cn([C@H](CO)Cc4ccccc4)nn3)[C@@H]2O)c1	–	1.58 µM (active)
CCOC(=O)N/N=C1/C[C@@H](O)[C@@H](O)[C@@H]2[C@@H]3C(=O)N(c4cccc(Oc5ccccc5)c4)C(=O)[C@H]3CC[C@H]12	7.2% [at 11.4 µM] (inactive)	–
COCCNc1nc(-c2cccc(OC)c2)nc2ccccc12	-26.4% [at 2.29 µM] (inactive)	–
O=C1CC(c2ccc3c(c2)OCO3)CN1 (centres undefined)	–	inactive
CC1(C)O[C@@H]2C[C@H]3[C@H]4C[C@H](F)C5=CC(=O)CC[C@]5(C)[C@@H]4[C@H](O)C[C@]3(C)[C@]2(C(=O)CO)O1	–	inactive
CC(=O)OC[C@H]1O[C@@H](O/N=C(\C)CCN2CCc3nc(-c4ccccc4)c(-c4ccccc4)cc3C2)[C@H](OC(C)=O)[C@@H](OC(C)=O)[C@H]1OC(C)=O	4.27% [at 11.4 µM] (inactive)	–
Cn1cccc1C(=O)N1CCC[C@@]2(CCN(c3ccncc3)C2)C1	–	inactive
O=C(CSc1nc2ccccc2s1)NNC(=S)Nc1ccc(Br)cc1	–	5.01 µM (active)
Cc1c(NC(=O)Cn2ccc([N+](=O)[O-])n2)c(=O)n(-c2ccccc2)n1C	–	inactive
CC(=O)Nc1ccc(S(=O)(=O)NCCc2ccc(F)cc2)cc1	–	inactive
c1ccc(-c2ccc(N3CC4(CCNCC4)C3)cc2)cc1	–	inactive
COc1ccc(NC(=O)N2CCCC3(CCN(C(=O)c4cccc(F)c4)CC3)C2)cc1	–	inactive
